{"source": "PubChem BioAssay AID720597", "about": "(Broad Institute, 2013)", "note": "Results with a measured potency or affinity are listed apart. Active and inactive are the calls of the source.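 Rule for the calls: active = fitted half-maximal dose no more than twice the top valid tested dose, for compounds that lower signal; inconclusive = fit invalid, or curve flat with activity between -70 and -30; inactive = potency past limit, curve flat within ±30, or signal increasing.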", "data": [{"biological_target": "NAD-dependent protein deacylase sirtuin-5, mitochondrial (Homo sapiens) (UniProt Q9NXA8)", "sequence (Q9NXA8 whole entry, looked up)": "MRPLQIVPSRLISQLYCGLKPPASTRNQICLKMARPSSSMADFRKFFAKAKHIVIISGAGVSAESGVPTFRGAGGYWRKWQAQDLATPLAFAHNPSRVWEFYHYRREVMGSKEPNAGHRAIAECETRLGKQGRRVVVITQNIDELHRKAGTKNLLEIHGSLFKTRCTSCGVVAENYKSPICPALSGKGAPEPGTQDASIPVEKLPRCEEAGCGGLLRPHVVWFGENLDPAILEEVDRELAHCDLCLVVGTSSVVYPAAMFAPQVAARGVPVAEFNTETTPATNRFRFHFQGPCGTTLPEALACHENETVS", "assay": "SIRT5 deacylase inhibitors, dose response, biochemical, fluorescence imaging, cherry-pick, set 6 (AID 720597);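 note: lower AMC signal can also come from blocking the trypsin step; 0% = median of neutral control wells and -100% = median of positive control wells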", "conditions": "Purified SirT5, succinyl-peptide-AMC/trypsin fluorescence; series mostly up to 15 µM; activity change, negative = inhibition: at the top concentration", "values": [{"smiles": "C[C@H]1CN([C@@H](C)CO)C(=O)c2cc(C#CCN(C)C)cnc2O[C@H]1CN(C)Cc1ccncc1", "activity change, negative = inhibition": "-5.33% (inactive)"}, {"smiles": "C[C@@H]1CCCCO[C@@H](CN(C)Cc2ccc(Cl)c(Cl)c2)[C@@H](C)CN([C@H](C)CO)C(=O)c2cc(NC(=O)CCCCCC(=O)Nc3ccccc3N)ccc2O1", "activity change, negative = inhibition": "13% (inactive)"}, {"smiles": "COc1ccc(C#Cc2ccc([C@@H]3[C@@H](CO)N4C(=O)CN(C(=O)c5cccnc5)C[C@@H]34)cc2)cc1", "activity change, negative = inhibition": "-16.9% (inactive)"}, {"smiles": "Cc1ccc(S(=O)(=O)N(C)C[C@@H]2OCCCC[C@H](C)Oc3ccc(NS(=O)(=O)c4ccccc4)cc3C(=O)N([C@H](C)CO)C[C@@H]2C)cc1", "activity change, negative = inhibition": "28.1% (inactive)"}, {"smiles": "C[C@@H]1CN([C@@H](C)CO)C(=O)c2cc(NS(=O)(=O)c3ccccc3)ccc2O[C@@H]1CN(C)Cc1ccc(Oc2ccccc2)cc1", "activity change, negative = inhibition": "-5.98% (inactive)"}, {"smiles": "C[C@H]1CN([C@@H](C)CO)S(=O)(=O)c2ccc(-c3cccc(F)c3)cc2O[C@@H]1CN(C)C(=O)Nc1cc(F)ccc1F", "activity change, negative = inhibition": "-33.1% (inactive)"}, {"smiles": "Cc1ccccc1-c1ccc([C@H]2[C@H](CO)N3CCCCN(S(=O)(=O)c4ccc(F)cc4)C[C@@H]23)cc1", "activity change, negative = inhibition": "-14.6% (inactive)"}, {"smiles": "C[C@H](CO)N1C[C@H](C)[C@@H](CN(C)Cc2ccc(Cl)c(Cl)c2)Oc2ccc(NS(=O)(=O)c3ccccc3)cc2CC1=O", "activity change, negative = inhibition": "-21% (inactive)"}, {"smiles": "Cc1cccc(-c2ccc([C@@H]3[C@@H](CO)N4C(=O)CN(S(=O)(=O)c5cccc(F)c5)C[C@@H]34)cc2)c1", "activity change, negative = inhibition": "5.16% (inactive)"}, {"smiles": "Cc1ccccc1-c1ccc2c(c1)O[C@@H](CN(C)C(=O)Nc1ccc(F)cc1)[C@@H](C)CN([C@@H](C)CO)S2(=O)=O", "activity change, negative = inhibition": "8.23% (inactive)"}, {"smiles": "C[C@@H]1CCCCO[C@@H](CN(C)C(=O)Cc2ccccc2)[C@@H](C)CN([C@@H](C)CO)C(=O)c2cc(NC(=O)Nc3ccc(F)cc3)ccc2O1", "activity change, negative = inhibition": "-29.6% (inactive)"}, {"smiles": "C[C@H]1CN([C@@H](C)CO)S(=O)(=O)c2ccc(/C=C/c3ccccc3)cc2O[C@H]1CN(C)Cc1ccccc1", "activity change, negative = inhibition": "-5.16% (inactive)"}, {"smiles": "O=C(C[C@H]1CC[C@@H](NC(=O)c2ccccc2)[C@H](CO)O1)NCCc1ccncc1", "activity change, negative = inhibition": "27.9% (inactive)"}, {"smiles": "C/C=C/c1cnc2c(c1)C(=O)N([C@@H](C)CO)C[C@@H](C)[C@@H](CN(C)C(=O)NC1CCCCC1)O2", "activity change, negative = inhibition": "35.9% (inactive)"}, {"smiles": "COc1ccc(S(=O)(=O)Nc2ccc3c(c2)C(=O)N([C@H](C)CO)C[C@@H](C)[C@H](CN(C)Cc2ccc(Oc4ccccc4)cc2)O3)cc1", "activity change, negative = inhibition": "-25.1% (inactive)"}, {"smiles": "CCCC#Cc1ccc2c(c1)[C@@H]1[C@@H](CCN1S(=O)(=O)c1ccccc1C)[C@@H](CO)N2", "activity change, negative = inhibition": "-16.7% (inactive)"}, {"smiles": "C[C@@H]1CN([C@H](C)CO)C(=O)c2cc(C#CCN(C)C)cnc2O[C@@H]1CN(C)Cc1ccncc1", "activity change, negative = inhibition": "17.4% (inactive)"}, {"smiles": "Cc1ccc(-c2ccc3c(c2)O[C@H](CN(C)Cc2cccnc2)[C@H](C)CN([C@H](C)CO)S3(=O)=O)cc1", "activity change, negative = inhibition": "1.72% (inactive)"}, {"smiles": "O=S(=O)(N[C@@H]1CC[C@@H](CCn2cc(Cc3ccccc3)nn2)O[C@H]1CO)c1ccccc1F", "activity change, negative = inhibition": "8.56% (inactive)"}, {"smiles": "O=C(C[C@H]1CC[C@@H](NS(=O)(=O)c2ccccc2)[C@@H](CO)O1)NCc1ccncn1", "activity change, negative = inhibition": "27.1% (inactive)"}, {"smiles": "C[C@@H]1CN([C@@H](C)CO)S(=O)(=O)c2ccc(C#Cc3ccc(F)cc3)cc2O[C@H]1CN(C)C(=O)NC1CCCCC1", "activity change, negative = inhibition": "2.16% (inactive)"}, {"smiles": "COc1ccc(S(=O)(=O)N(C)C[C@H]2OCCCC[C@H](C)Oc3ccc(NS(=O)(=O)c4ccc(C)cc4)cc3C(=O)N([C@@H](C)CO)C[C@@H]2C)cc1", "activity change, negative = inhibition": "-19.4% (inactive)"}, {"smiles": "Cc1cc(C(=O)Nc2cccc3c2O[C@@H](CN(C)Cc2ccc(Oc4ccccc4)cc2)[C@H](C)CN([C@H](C)CO)C3=O)n(C)n1", "activity change, negative = inhibition": "6.07% (inactive)"}, {"smiles": "C[C@@H]1CN([C@@H](C)CO)C(=O)c2cc(NS(=O)(=O)c3cccs3)ccc2O[C@@H](C)CCCCO[C@@H]1CN(C)Cc1ccc(C(F)(F)F)cc1", "activity change, negative = inhibition": "-16.5% (inactive)"}, {"smiles": "C[C@H]1CN([C@@H](C)CO)C(=O)c2cc(-c3ccc(C#N)cc3)cnc2O[C@@H]1CN(C)C(=O)Nc1ccc(C(F)(F)F)cc1", "activity change, negative = inhibition": "-27.3% (inactive)"}, {"smiles": "Cc1noc(C)c1S(=O)(=O)N(C)C[C@@H]1Oc2ccc(NC(=O)Cn3cnnn3)cc2C(=O)N([C@@H](C)CO)C[C@@H]1C", "activity change, negative = inhibition": "-12.8% (inactive)"}, {"smiles": "C[C@H]1CN([C@@H](C)CO)S(=O)(=O)c2ccc(/C=C/c3ccccc3)cc2O[C@@H]1CN(C)C(=O)NC1CCCCC1", "activity change, negative = inhibition": "15.3% (inactive)"}, {"smiles": "COCC(=O)N1C[C@@H](C)[C@@H](OC)CN(C)C(=O)c2ccc(NC(=O)c3cc(C)on3)cc2OC[C@@H]1C", "activity change, negative = inhibition": "-17% (inactive)"}]}]}
